Measurements: ChEMBL document CHEMBL1157539, “Thousands of chemical starting points for antimalarial lead identification” (Nature, 2010)

Experiments:
Type in all cases: functional
Plasmodium falciparum [1] = test: GSK_TCMDC: Inhibition of Plasmodium falciparum 3D7 in whole red blood cells, using parasite LDH activity as an index of growth. Test compounds present at 2uM
Plasmodium falciparum [2] = test: GSK_TCMDC: Inhibition of Plasmodium falciparum Dd2 in whole red blood cells, using parasite LDH activity as an index of growth. Test compounds present at 2uM
HepG2 = test: GSK_TCMDC: Percent inhibition of human HepG2 cell line. Test compounds present at 10uM.

C#CCOc1ccc(N2C(N)=NC(N)=NC2(C)C)cc1.Cl
Inhibition (Plasmodium falciparum [1]): 94% | Inhibition (Plasmodium falciparum [2]): 0% | Inhibition (HepG2): 43%

Cc1cc(C)c(C(=O)Nc2ccc3nc(C)cc(N)c3c2)c(C)c1.Cl
Inhibition (Plasmodium falciparum [1]): 84% | Inhibition (Plasmodium falciparum [2]): 14% | Inhibition (HepG2): 12%

C[C@H](NC(=O)c1c(OC2CN(C(c3ccccc3)c3ccccc3)C2)c(-c2ccccc2)nc2ccccc12)C1CCCCC1
Inhibition (Plasmodium falciparum [1]): 92% | Inhibition (Plasmodium falciparum [2]): 74% | Inhibition (HepG2): 0%

CCN(CC)CCN(Cc1ccc(-c2ccc(C(F)(F)F)cc2)cc1)C(=O)Cn1c(CCc2cc(F)ccc2F)nc(=O)c2ccccc21.O=C(O)C(O)C(O)C(=O)O
Inhibition (Plasmodium falciparum [1]): 98% | Inhibition (Plasmodium falciparum [2]): 52% | Inhibition (HepG2): 42%

CN(C)C(CNc1ncnc2cc(Cl)ccc12)Cc1ccccc1 (stereo not given)
Inhibition (Plasmodium falciparum [1]): 96% | Inhibition (Plasmodium falciparum [2]): 88% | Inhibition (HepG2): 13%

COc1ccc(-c2ccc(NC(=O)c3cccc(Cl)c3)c(F)c2)cc1CN1CCCN(C)CC1.O=C(O)C(F)(F)F
Inhibition (Plasmodium falciparum [1]): 100% | Inhibition (Plasmodium falciparum [2]): 42% | Inhibition (HepG2): 43%

CN1CCN(CC(=O)Nc2cccc(-c3ccc(-c4nc5cc(F)ccc5[nH]4)cc3)c2)CC1
Inhibition (Plasmodium falciparum [1]): 100% | Inhibition (Plasmodium falciparum [2]): 98% | Inhibition (HepG2): 20%

CCCCCN1CCCC1CNS(=O)(=O)c1cccc(C(=O)Nc2cccc(C(F)(F)F)c2)c1.O=C(O)C(F)(F)F (stereo not given)
Inhibition (Plasmodium falciparum [1]): 96% | Inhibition (Plasmodium falciparum [2]): 12% | Inhibition (HepG2): 15%

COc1ccccc1CNC(=O)C(=O)Nc1c(-c2ccccc2)[nH]c2ccccc12
Inhibition (Plasmodium falciparum [1]): 99% | Inhibition (Plasmodium falciparum [2]): 91% | Inhibition (HepG2): 0%

O=C(NCC1CCN(C/C=C/c2ccccc2)CC1)Nc1ccc(Oc2ccccc2)cc1
Inhibition (Plasmodium falciparum [1]): 83% | Inhibition (Plasmodium falciparum [2]): 11% | Inhibition (HepG2): 40%

CCCNC(=O)C1Cc2c([nH]c3cc(Br)ccc23)C2(CCN(CCc3ccccc3)CC2)N1 (stereo not given)
Inhibition (Plasmodium falciparum [1]): 92% | Inhibition (Plasmodium falciparum [2]): 26% | Inhibition (HepG2): 15%

COc1ccc2nc3cc(Cl)ccc3c(Nc3ccc(O)c(CNC(C)C)c3)c2c1
Inhibition (Plasmodium falciparum [1]): 100% | Inhibition (Plasmodium falciparum [2]): 100% | Inhibition (HepG2): 5%

Cc1cccc2nc(-c3ccc(-c4ccc(NC(=O)Nc5ccc(Cl)c(Cl)c5)cc4)s3)[nH]c12
Inhibition (Plasmodium falciparum [1]): 100% | Inhibition (Plasmodium falciparum [2]): 100% | Inhibition (HepG2): 100%

CCc1cccc(C)c1-n1nc(-c2cc(C(C)(C)C)oc2C)cc1N
Inhibition (Plasmodium falciparum [1]): 95% | Inhibition (Plasmodium falciparum [2]): 95% | Inhibition (HepG2): 4%

CCOC(=O)c1c(-c2ccccc2)nc2c(sc3ccccc32)c1O
Inhibition (Plasmodium falciparum [1]): 97% | Inhibition (Plasmodium falciparum [2]): 65% | Inhibition (HepG2): 2%

OC(COCc1ccc(-c2ccccc2)cc1)CN1CCCCC1 (stereo not given)
Inhibition (Plasmodium falciparum [1]): 99% | Inhibition (Plasmodium falciparum [2]): 75% | Inhibition (HepG2): 13%

CCCc1cc(=O)[nH]c(-n2nc(C)cc2NC(=O)CC(c2ccccc2)c2ccccc2)n1
Inhibition (Plasmodium falciparum [1]): 97% | Inhibition (Plasmodium falciparum [2]): 88% | Inhibition (HepG2): 39%

O=C(Nc1cccc(C2=NCCN2)c1)Nc1cccc(C2=NCCN2)c1 [IMIDOCARB]
Inhibition (Plasmodium falciparum [1]): 98% | Inhibition (Plasmodium falciparum [2]): 99% | Inhibition (HepG2): 16%

CCc1ccc(C2CCN(CCCCNC(=O)c3ccc(-c4ccc(C(F)(F)F)cc4)cc3)CC2)c(OCCO)c1.Cl
Inhibition (Plasmodium falciparum [1]): 100% | Inhibition (Plasmodium falciparum [2]): 69% | Inhibition (HepG2): 82%

O=C(Nc1cccc(CN2CCCN(Cc3cccc(Cl)c3)CC2)c1)c1ccc(Cl)c(Cl)c1.O=C(O)C(F)(F)F
Inhibition (Plasmodium falciparum [1]): 89% | Inhibition (Plasmodium falciparum [2]): 17% | Inhibition (HepG2): 18%

O=C(O)C(F)(F)F.c1ccc(C(c2ccccc2)N2CCC(NCc3ccc(OCCCN4CCCCC4)cc3)CC2)cc1
Inhibition (Plasmodium falciparum [1]): 100% | Inhibition (Plasmodium falciparum [2]): 100% | Inhibition (HepG2): 74%

Cc1cc(Nc2ccc3ccccc3c2)n2ncnc2n1
Inhibition (Plasmodium falciparum [1]): 96% | Inhibition (Plasmodium falciparum [2]): 95% | Inhibition (HepG2): 11%

CCCN(CCC)C(=O)c1cc(C(=O)N[C@@H](Cc2ccccc2)[C@H](O)CNC(C)(C)c2cccc(C(F)(F)F)c2)cc(N2CCCCS2(=O)=O)c1
Inhibition (Plasmodium falciparum [1]): 99% | Inhibition (Plasmodium falciparum [2]): 98% | Inhibition (HepG2): 19%

CCNc1cc(C(=O)N[C@@H](Cc2ccccc2)[C@H](O)CNC(C)(C)CSCC(C)C)cc(N2CCCC2=O)c1
Inhibition (Plasmodium falciparum [1]): 100% | Inhibition (Plasmodium falciparum [2]): 97% | Inhibition (HepG2): 0%

CCN(CC)c1ccc(-c2nc3cc(Cl)cnc3[nH]2)cc1
Inhibition (Plasmodium falciparum [1]): 85% | Inhibition (Plasmodium falciparum [2]): 85% | Inhibition (HepG2): 16%

CS(=O)(=O)O.FC(F)(F)COc1ccc2ccccc2c1CCNCCCCNCCc1c(OCC(F)(F)F)ccc2ccccc12
Inhibition (Plasmodium falciparum [1]): 100% | Inhibition (Plasmodium falciparum [2]): 53% | Inhibition (HepG2): 99%

COc1ccc(CN2CCC(CNCc3cccc(-c4ccccc4)c3)CC2)cc1.O=C(O)C(F)(F)F
Inhibition (Plasmodium falciparum [1]): 100% | Inhibition (Plasmodium falciparum [2]): 92% | Inhibition (HepG2): 96%

O=C(NCC1CCN(CCN2CCC(c3cn(CCO)c4ccccc34)CC2)CC1)c1ccc(-c2ccc(C(F)(F)F)cc2)cc1
Inhibition (Plasmodium falciparum [1]): 100% | Inhibition (Plasmodium falciparum [2]): 100% | Inhibition (HepG2): 100%

CCC(C)(C)c1ccc(S(=O)(=O)Nc2ccc(Cl)c(OCCN3CCCCC3)c2)cc1
Inhibition (Plasmodium falciparum [1]): 88% | Inhibition (Plasmodium falciparum [2]): 93% | Inhibition (HepG2): 100%

COc1ccc(Cl)cc1N1CCN(CCCNC(=O)c2ccc(-c3nc4ccc(C(F)(F)F)cc4[nH]3)c(C)c2)CC1
Inhibition (Plasmodium falciparum [1]): 95% | Inhibition (Plasmodium falciparum [2]): 14% | Inhibition (HepG2): 6%
